Bioassay records (PubChem BioAssay)
HEK293 viab: cell viability loss counter-screen | HEK-293-SNCA-luc viability, GF-AFC fluorescence, 24 h | Potency, µM (highest dose often 57.1 µM), without a hit: at the highest dose activity change, negative = cytotoxicity, actives largely listed as cytotoxic | hit rate 0.12% among 150,000 | AID 1671193;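 note: potency is the fitted concentration of half-maximal effect; 0% = DMSO-treated cells and -100% = medium-only wells without cells; nearly all actives have a fitted effect of over 30% in size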
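HEK-293-SNCA-luc cells (1500/well) plated 24 h, then exposed 24 h to a dilution series; GF-AFC added 30 min at 37C, fluorescence 405/540 nm; normalised to medium-only and DMSO wells, Hill fit.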
KDM5B inh: blocks human KDM5B histone demethylase activity | KDM5B demethylase, FDH-coupled NADH fluorescence (FDH is formaldehyde dehydrogenase) | Potency, µM (top dose mostly 57.7 µM), actives largely listed as inhibitors | hit rate 2.6% among 220,000; note: potency is the fitted concentration of half-maximal effect; 0% is about no effect; nearly all actives have a fitted effect of over 70% in size
Target sequence (Q9UGL1 whole entry, looked up): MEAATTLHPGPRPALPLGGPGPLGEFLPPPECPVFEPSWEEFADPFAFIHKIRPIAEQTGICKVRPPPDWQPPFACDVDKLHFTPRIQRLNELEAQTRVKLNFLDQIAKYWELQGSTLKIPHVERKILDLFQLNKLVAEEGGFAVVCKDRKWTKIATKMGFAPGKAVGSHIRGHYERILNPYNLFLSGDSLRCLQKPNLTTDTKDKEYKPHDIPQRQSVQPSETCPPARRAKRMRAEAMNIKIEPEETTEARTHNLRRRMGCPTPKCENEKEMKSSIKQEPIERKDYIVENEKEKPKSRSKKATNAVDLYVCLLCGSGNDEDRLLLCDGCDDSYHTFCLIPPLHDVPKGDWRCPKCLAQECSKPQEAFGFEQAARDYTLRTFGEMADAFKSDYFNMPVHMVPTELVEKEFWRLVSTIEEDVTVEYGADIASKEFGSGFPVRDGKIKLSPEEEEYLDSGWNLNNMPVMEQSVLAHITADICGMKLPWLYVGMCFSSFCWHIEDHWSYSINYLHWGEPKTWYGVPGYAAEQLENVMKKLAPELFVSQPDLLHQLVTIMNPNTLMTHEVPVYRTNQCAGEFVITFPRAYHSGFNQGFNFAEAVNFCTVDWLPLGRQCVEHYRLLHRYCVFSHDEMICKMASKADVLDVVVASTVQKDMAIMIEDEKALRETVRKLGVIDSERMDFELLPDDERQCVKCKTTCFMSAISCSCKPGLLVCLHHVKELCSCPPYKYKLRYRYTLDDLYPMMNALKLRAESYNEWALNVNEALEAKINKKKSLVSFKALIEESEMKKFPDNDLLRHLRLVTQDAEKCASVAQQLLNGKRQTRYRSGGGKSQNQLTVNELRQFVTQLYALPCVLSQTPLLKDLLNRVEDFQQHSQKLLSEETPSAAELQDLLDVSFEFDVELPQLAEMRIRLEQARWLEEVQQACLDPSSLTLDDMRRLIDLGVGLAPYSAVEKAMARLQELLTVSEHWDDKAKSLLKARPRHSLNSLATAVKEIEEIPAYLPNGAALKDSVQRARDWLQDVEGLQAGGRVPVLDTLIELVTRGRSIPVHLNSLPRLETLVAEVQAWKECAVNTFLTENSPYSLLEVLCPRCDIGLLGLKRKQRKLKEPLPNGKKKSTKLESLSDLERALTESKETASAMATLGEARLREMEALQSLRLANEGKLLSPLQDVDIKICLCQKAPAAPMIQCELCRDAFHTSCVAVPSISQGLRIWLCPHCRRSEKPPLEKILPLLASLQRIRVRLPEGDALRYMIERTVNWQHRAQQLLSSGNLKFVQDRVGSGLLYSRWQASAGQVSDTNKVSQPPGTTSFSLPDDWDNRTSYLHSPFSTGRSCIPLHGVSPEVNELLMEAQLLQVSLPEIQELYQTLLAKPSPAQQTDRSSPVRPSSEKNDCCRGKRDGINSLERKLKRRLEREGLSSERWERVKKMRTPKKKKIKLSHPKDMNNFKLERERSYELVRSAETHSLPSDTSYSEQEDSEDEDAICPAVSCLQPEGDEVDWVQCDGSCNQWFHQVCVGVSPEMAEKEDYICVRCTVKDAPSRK
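Coupled FDH/NAD⁺ fluorescence readout. KDM5BΔAP 200 nM final; compound titration, 10 min RT preincubation; substrate mix 12.5 µM H3K4me3, 25 µM 2-OG, 50 µM Fe(II), 100 µM ascorbate, 0.25 mM NAD⁺, 0.25 U/mL FDH; ΔRFU over 30 min.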
SNCA expr inhib: SNCA gene expression inhibition. AID 1671194. HEK-293 SNCA-luciferase knock-in, luminescence, 24 h. hit rate 0.17% among 140,000. Potency, µM (doses to about 57.2 µM), for inactives: at the top dose activity change, negative = inhibition, most hits filed as inhibitors;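 note: potency is the fitted concentration of half-maximal effect; plate controls were DMSO cells for no effect and cell-free wells for full effect; nearly all actives have a fitted effect of over 45% in size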
IP6K1 inhibitor: IP6K1 kinase inhibition. Q92551. IP6K1 kinase, ADP-Glo luminescence, 2 h; hits give low values. activity change, % (series mostly up to about 58 µM). hit rate 0.81% among 140,000. AID 1645851; in the data active = activity change below about -25%; note: % is set by controls: 0 for no effect and ±100 for the full control effect
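ADP-Glo luminescence measures ADP made by human IP6K1 during a 2 h RT reaction with ATP/IP6 (mix at 1.3 mM/130 uM); top library doses 57.5 and 19.1 uM final.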
IP6K1 inh cnf: confirmation of human IP6K1 inhibitors | hit rate 13% among 1,200 | recombinant IP6K1 kinase, ADP-Glo luminescence, 2 h | shares compounds with IP6K1 inhibitor | Potency, µM (highest dose often 49 µM), without a hit: at the top dose activity change, negative = inhibition, hits mostly inhibitors; note: potency is the fitted concentration of half-maximal effect; % is set by controls: 0 for no effect and ±100 for the full control effect; nearly all actives have a fitted effect of over 65% in size
An asterisk follows results filed as active; i = inactive; ? = inconclusive; nt = no result given; [ ] = remark or other dose. Sampled rows, rich in hits. Any-hit rate of the full collection: about 2.9%. Unless noted, calls come from the whole dose curve; as a rule, active = well fitted curve in the direction sought with a large enough effect; inconclusive = small, poorly fitted or top-dose-only effect, or another doubt; inactive = no such curve, though single readings can be large; an effect the other way counts as inactive or inconclusive.

SMILES	HEK293 viab	KDM5B inh	SNCA expr inhib	IP6K1 inhibitor	IP6K1 inh cnf
O=C(CCCc1cccs1)N(Cc1ccc(F)cc1)C1CC1	nt	i	nt	nt	nt
Cc1cccc(C(=O)N[C@@H](C)C(=O)N2CCN(c3ncccn3)CC2)c1	nt	i	nt	nt	nt
COCC(=O)Nc1ccc(-c2c(C(C)C)nn(-c3cccc(F)c3)c2OC(C)=O)cc1	-14.2%	i	5.2%	1.9	nt
O=C(O)C(c1ccc(Cl)cc1)c1ccc(Cl)cc1	nt	i	nt	nt	nt
Cc1ccoc1C(=O)N1C[C@@H](CO)[C@H](c2ccccn2)C1	-7.8%	i	21.3%	-40.3*	11.3%
O=C(Cc1ccc(Cl)cc1)N1CCCN(c2cc(-c3ccccc3)[nH]n2)CC1	-10.1%	?	-25.8%	14.5	nt
CCCCOc1c(C(=O)c2c(F)cc(C)cc2F)cnc2n[nH]cc12	-11.2%	nt	?	-4.7	nt
CCOC(=O)C1CCC(CNC(=O)Nc2c(NC3CCCC3)c3ccccc3oc2=O)CC1 (centres undefined)	nt	i	nt	nt	nt
CN(Cc1ccc(F)cc1)c1ccc2ncc(Nc3cccc(N[S+](C)(=O)[O-])c3)n2n1	12.6%	?	-19.8%	-20.7	nt
Cc1ccc(S(=O)(=O)n2nc(C)c(S(=O)(=O)N3CCCCCC3)c2C)cc1C	-1.2%	?	24.6%	-26.9*	3.8%
CCc1ccccc1NC(=O)CN1C(=O)CCSc2ccc(S(=O)(=O)N3CCCC3)cc21	-3.1%	i	-6.3%	-31.1*	-15.6%
Cc1cnc(Nc2ccc(CN3CCOCC3)cc2)nc1Nc1cccc(S(=O)(=O)NC(C)(C)C)c1	?	nt	76.2%	-16.2	-2.4%
CC(=O)c1[nH]c2ccccc2c1C	nt	i	nt	nt	nt
CC(C)CNc1ccc2c(n1)C(C)(C(=O)NC1CCN(C)CC1)CN(Cc1ccccc1)C2 (centres undefined)	-8.9%	i	-23.1%	-0.3	nt
CC(C)c1cc(C(=O)N(C)c2ccccc2)c2ccccc2n1	nt	i	nt	nt	nt
CCc1cc(C(=O)N2CCCC2c2ccc(C)cc2)no1 (centres undefined)	nt	i	nt	nt	nt
Cc1ccccc1NC(=O)CCn1nc(-c2ccccc2)c2ccccc2c1=O	-14.8%	i	-6.1%	-25.5*	-9.5%
Cc1ccc(-c2csc3ncnc(Nc4ccc(C(=O)O)cc4)c23)cc1	-6.5%	i	21.7%	-25.3*	-24.9%
CN(C)C(=O)N1CCCn2nc(CNC(=O)c3ccc4[nH]ccc4c3)cc2C1	2.3%	?	-15.3%	24.2	nt
COc1ccc(-c2nnc(C3CCN(C(=O)c4ccccc4F)CC3)o2)cc1	?	?	?	-29.3*	?
O=S(=O)(O)c1ccc2cc(N=Nc3cc(S(=O)(=O)O)c4cccnc4c3O)ccc2c1	?	nt	?	-51.9*	?
OC[C@H]1C[C@@H](NCc2cccc(Cl)c2)[C@H](O)[C@@H]1O	1.6%[87.6 µM]	?	0.8%[87.6 µM]	-13.0	nt
CC(C)c1ccc(NC(=O)c2ccc(=O)n(Cc3ccccc3)c2)cc1	-22.8%	?	5.0%	-28.0*	-24.8%
COc1ccc(OC(=O)c2nc(SCc3ccccc3F)ncc2Cl)cc1	12.3%	?	?	-33.8*	7.7%
CCN1/C(=C/C=C/c2sc3ccccc3[n+]2CC)Sc2ccccc21	0.4%[12.5 µM]	nt	-76.0%[17 µM]	-35.6*	?
SMILES	HEK293 viab	KDM5B inh	SNCA expr inhib	IP6K1 inhibitor	IP6K1 inh cnf
COCC1CN(C)CC12CCN(C(=O)c1cccc(Br)c1)CC2 (centres undefined)	-6.7%	?	-15.4%	12.6	nt
Cc1noc(C)c1S(=O)(=O)N1CCC(C(=O)N2CCC(CCOc3ccc(F)cc3)C2)CC1 (centres undefined)	-5.7%	i	-2.1%	14.0	nt
CC(C)(Oc1nn(Cc2cccc(Cl)c2)c2ccccc12)C(=O)NC1CCOCC1	-13.9%[87.6 µM]	?	?	-7.5	nt
CCOc1ccccc1NC(=O)Cn1nc2c3cc(F)ccc3n(Cc3cccc(C)c3)cc-2c1=O	-5.2%	i	7.1%	-34.2*	8.7%
CCc1ccccc1NC(=O)Nc1cccc(-c2ccc(N3CCOCC3)nn2)c1	-2.7%	i	58.7%	-26.4*	-24.1%
OCCn1cc(-c2cnc3nnn(Cc4ccc5ncccc5c4)c3n2)cn1	0.0%	nt	-6.6%	-11.7	-12.2%
Cc1ccc(NC(=O)NCc2c(-n3cccc3)sc3c2CCCC3)c(Cl)c1	0.3%	i	-17.0%	-27.0*	-19.5%
O=C(Nc1ccc2c(N3CCCC3)ncnc2c1)c1ccc(Br)cc1	?	?	?	8.7	nt
CN(Cc1cccc(C(F)(F)F)c1)C(=O)C1CC1	9.1%[87.6 µM]	i	0.0%[87.6 µM]	2.2	nt
Cc1nc(C)c(C(=O)N2CCC(Cc3noc(C4CC4)n3)C2)s1 (centres undefined)	?	i	16.0%	0.9	nt
Cc1cc(C)c2nc(C)cc(Nc3cccc(C(=O)O)c3)c2c1	?	?	0.6%	-25.3*	-7.6%
COc1ccnc(-c2nnc3ccc(N(C)c4ccccc4)nn23)c1	?	i	?	-38.6*	?
O=c1cc(C2=CCOCC2)oc2c(-c3cccc4[nH]ccc34)nccc12	?	?	-29.5%[87.6 µM]	-25.4*	?
CN1Cc2ccc(NCc3ccccc3)nc2C(C)(C(=O)NCc2cccnc2)C1 (centres undefined)	5.2%[87.6 µM]	?	22.0%[87.6 µM]	1.9	nt
O=C(N[C@@H]1CN(Cc2ccccn2)CCC[C@H]1O)c1ccc(OCc2ccccc2)cc1	-15.4%[87.6 µM]	i	-16.1%[87.6 µM]	-32.9*	17.3%
CC(C)c1noc(CC2CCN(C(=O)Cc3ccc(F)cc3)CC2)n1	-15.5%	i	17.7%	-25.7*	-17.7%
CC(C)CN(CCNC(=O)c1cn(C)c2ccc(S(=O)(=O)N3CCCC3)cc2c1=O)CC(C)C	-16.8%	i[11.5 µM]	32.1%	29.0	-7.6%
Cc1ccc(-n2ncc(C(=O)Nc3ccc4c(c3)OCCO4)c2C2CCN(C(=O)OC(C)(C)C)CC2)cc1	?	i	-46.9%	-26.1*	10.6%
Cc1cccc(C(=O)N2CCC(Cc3nc(-c4cnccn4)no3)CC2)c1	-11.5%	i	-10.9%	-27.1*	3.9%
CCC(C)c1ccccc1NC(=O)CSc1ncnc2ccccc12 (centres undefined)	nt	i	nt	nt	nt
O=C(Nc1ccc(Br)cc1)c1cc(S(=O)(=O)NC2CCCC2)ccc1F	-3.0%	i	6.7%	-35.0*	-11.2%
Cc1ccc(CCNC(=O)c2nn(C)c3c2CSc2ccccc2-3)cc1	8.1%	?	9.6%	-28.9*	-17.6%
COc1cccc(C(=O)N2CCC3(CCNCC3)CC2)c1C	-25.0%	i	34.0%	-4.7	nt
Cc1cccc(CN2CCc3nc(N4CCN(c5ccccn5)CC4)ncc3C2)c1	16.6%	?	-18.7%	-26.8*	?
COc1ccc(S(=O)(=O)N2CCC3(CC2)CC(N2CCOCC2)CCO3)cc1 (centres undefined)	-8.0%	i	-24.7%	-25.7*	-16.1%
